Measured values: PMC9911399, “Two distinct binding modes provide the RNA-binding protein RbFox with extraordinary sequence specificity”
Substitutions are numbered along the chain they refer to; changes in the protein carry UniProt numbers. In all, about 16,000 sequences were measured (“ka relative to ugcaugu”: median about 0.096, highest 2% from about 0.35 on). What follows is part of a selection rich in the highest values, with near analogues and random picks from the rest.

T1: RBFOX1 RRM RbFoxmut (Fox-RRM*) (Homo sapiens, UniProt Q9NWB1 109-208, R118D;E147R;N151S;E152T)
T1 sequence: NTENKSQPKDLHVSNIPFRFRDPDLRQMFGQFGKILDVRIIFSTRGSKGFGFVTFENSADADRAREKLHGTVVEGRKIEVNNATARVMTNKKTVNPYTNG

B1: UUAGCGG (DNA:RNA)
RNA: GGGAGACCGGAAUUCAGAUUGUCCUUAGCGGUUAAAUCCCGUCGUAGCCACCA
DNA 1: CAATCTGAATTCCGGTCTCCC
DNA 2: TGGTGGCTACGACGGGATT
B2: AGAGGUC (DNA:RNA)
RNA: B1 RNA with U25A, U26G, C29G, G30U, G31C
DNA 1: CAATCTGAATTCCGGTCTCCC
DNA 2: TGGTGGCTACGACGGGATT
B3: CCAGAUU (DNA:RNA)
RNA: B1 RNA with U25C, U26C, C29A, G30U, G31U
DNA 1: CAATCTGAATTCCGGTCTCCC
DNA 2: TGGTGGCTACGACGGGATT
B4: UUCCUGU (DNA:RNA)
RNA: B1 RNA with A27C, G28C, C29U, G31U
DNA 1: CAATCTGAATTCCGGTCTCCC
DNA 2: TGGTGGCTACGACGGGATT
B5: GGACAAA (DNA:RNA)
RNA: B1 RNA with U25G, U26G, G28C, C29A, G30A, G31A
DNA 1: CAATCTGAATTCCGGTCTCCC
DNA 2: TGGTGGCTACGACGGGATT
B6: CCCAACC (DNA:RNA)
RNA: GGGAGACCGGAAUUCAGAUUGUCCCCCAACCUUAAAUCCCGUCGUAGCCACCA
DNA 1: CAATCTGAATTCCGGTCTCCC
DNA 2: TGGTGGCTACGACGGGATT
B7: GCCACAA (DNA:RNA)
RNA: B6 RNA with C25G, A29C, C30A, C31A
DNA 1: CAATCTGAATTCCGGTCTCCC
DNA 2: TGGTGGCTACGACGGGATT
B8: UGUAAGU (DNA:RNA)
RNA: B6 RNA with C25U, C26G, C27U, C30G, C31U
DNA 1: CAATCTGAATTCCGGTCTCCC
DNA 2: TGGTGGCTACGACGGGATT
B9: UCAGUAU (DNA:RNA)
RNA: B1 RNA with U26C, C29U, G30A, G31U
DNA 1: CAATCTGAATTCCGGTCTCCC
DNA 2: TGGTGGCTACGACGGGATT
B10: AUUAGAG (DNA:RNA)
RNA: B1 RNA with U25A, A27U, G28A, C29G, G30A
DNA 1: CAATCTGAATTCCGGTCTCCC
DNA 2: TGGTGGCTACGACGGGATT
B11: CCAGAGU (DNA:RNA)
RNA: B6 RNA with C27A, A28G, C30G, C31U
DNA 1: CAATCTGAATTCCGGTCTCCC
DNA 2: TGGTGGCTACGACGGGATT
B12: GUCGUGU (DNA:RNA)
RNA: B1 RNA with U25G, A27C, C29U, G31U
DNA 1: CAATCTGAATTCCGGTCTCCC
DNA 2: TGGTGGCTACGACGGGATT
B13: GUGUCGU (DNA:RNA)
RNA: B1 RNA with U25G, A27G, G28U, G31U
DNA 1: CAATCTGAATTCCGGTCTCCC
DNA 2: TGGTGGCTACGACGGGATT
B14: GAGUUUG (DNA:RNA)
RNA: B1 RNA with U25G, U26A, A27G, G28U, C29U, G30U
DNA 1: CAATCTGAATTCCGGTCTCCC
DNA 2: TGGTGGCTACGACGGGATT
B15: GUGUUUG (DNA:RNA)
RNA: B1 RNA with U25G, A27G, G28U, C29U, G30U
DNA 1: CAATCTGAATTCCGGTCTCCC
DNA 2: TGGTGGCTACGACGGGATT
B16: GUUUGUG (DNA:RNA)
RNA: B1 RNA with U25G, A27U, G28U, C29G, G30U
DNA 1: CAATCTGAATTCCGGTCTCCC
DNA 2: TGGTGGCTACGACGGGATT
B17: GAGUUGU (DNA:RNA)
RNA: B1 RNA with U25G, U26A, A27G, G28U, C29U, G31U
DNA 1: CAATCTGAATTCCGGTCTCCC
DNA 2: TGGTGGCTACGACGGGATT
B18: UUGUGUA (DNA:RNA)
RNA: B1 RNA with A27G, G28U, C29G, G30U, G31A
DNA 1: CAATCTGAATTCCGGTCTCCC
DNA 2: TGGTGGCTACGACGGGATT
B19: GUUGUGU (DNA:RNA)
RNA: B1 RNA with U25G, A27U, C29U, G31U
DNA 1: CAATCTGAATTCCGGTCTCCC
DNA 2: TGGTGGCTACGACGGGATT
B20: GUCCGAG (DNA:RNA)
RNA: B1 RNA with U25G, A27C, G28C, C29G, G30A
DNA 1: CAATCTGAATTCCGGTCTCCC
DNA 2: TGGTGGCTACGACGGGATT
B21: CGUUUUG (DNA:RNA)
RNA: B6 RNA with C26G, C27U, A28U, A29U, C30U, C31G
DNA 1: CAATCTGAATTCCGGTCTCCC
DNA 2: TGGTGGCTACGACGGGATT
B22: GUGUAUA (DNA:RNA)
RNA: B6 RNA with C25G, C26U, C27G, A28U, C30U, C31A
DNA 1: CAATCTGAATTCCGGTCTCCC
DNA 2: TGGTGGCTACGACGGGATT
B23: GUGUGUA (DNA:RNA)
RNA: B1 RNA with U25G, A27G, G28U, C29G, G30U, G31A
DNA 1: CAATCTGAATTCCGGTCTCCC
DNA 2: TGGTGGCTACGACGGGATT

These binders were tested against T1, RBFOX1 RRM RbFoxmut (Fox-RRM*) (assay: EMSA; HiTS-Eq, 1 nM pool, 10 min; buffer printed only for the single-RNA assays: 10 mM Tris pH 7.5, 150 mM NaCl, 3.4 mM EDTA, 0.001% NP-40, 30 C). Details: tags: His6 N-terminal (pET28a); label: 5' 32P.
Procedure, shortened: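 A pool of RNA with 7 randomized nucleotides, 5′-radiolabelled and with DNA-annealed flanks, was equilibrated at 1 nM for 10 min in 50 µL with purified RbFox RRM, wild type or mutant, across increasing protein concentrations. Free RNA was separated by 8% native PAGE, excised, reverse-transcribed, barcoded by PCR and sequenced. Relative association constants were obtained from read-count changes of each RNA species versus the control reaction and normalised to the cognate motif.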
With B1 the binding signal was 0.0965 KA relative to UGCAUGU. With B2 the binding signal was 0.108 KA relative to UGCAUGU. B3 was tested, and the binding signal was 0.0808 KA relative to UGCAUGU. In the case of B4, the binding signal is reported as 0.0952 KA relative to UGCAUGU. In the case of B5, the binding signal is reported as 0.0761 KA relative to UGCAUGU. In the case of B6, the binding signal is reported as 0.0535 KA relative to UGCAUGU. With B7 the binding signal was 0.0608 KA relative to UGCAUGU. For B8, the binding signal was 0.118 KA relative to UGCAUGU. With B9 the binding signal was 0.116 KA relative to UGCAUGU. With B10 the binding signal was 0.146 KA relative to UGCAUGU. In the case of B11, the binding signal is reported as 0.126 KA relative to UGCAUGU. B12 was tested, and the binding signal was 0.187 KA relative to UGCAUGU. In the case of B13, the binding signal is reported as 0.164 KA relative to UGCAUGU. B14 was tested, and the binding signal was 0.361 KA relative to UGCAUGU. B15 was tested, and the binding signal was 0.68 KA relative to UGCAUGU. B16 was tested, and the binding signal was 0.462 KA relative to UGCAUGU. B17 was tested, and the binding signal was 0.138 KA relative to UGCAUGU. In the case of B18, the binding signal is reported as 0.315 KA relative to UGCAUGU. B19 was tested, and the binding signal was 0.224 KA relative to UGCAUGU. With B20 the binding signal was 0.129 KA relative to UGCAUGU. In the case of B21, the binding signal is reported as 0.133 KA relative to UGCAUGU. With B22 the binding signal was 0.166 KA relative to UGCAUGU. B23 was tested, and the binding signal was 0.371 KA relative to UGCAUGU.
